Reference: PubChem BioAssay (NCI)
Where “and” joins values, the source holds several entries; their conditions need not be identical. Identical values can stand only once. The panel holds about 83,000 compounds, 20% with a hit somewhere; the sample as a whole holds those more often.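 Cell lines were cultured in 96-well plates, exposed to a single compound concentration, and assessed for percent growth 48 hours later.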 Unmarked numbers belong to inactive results. Calls of active or inactive are those of the source.

system: HL-60(TB) leukemia; test: NCI-60 one-dose screen, 48 h (100 = growth as untreated, 0 = no growth, -100 = all killed); settings: 2.5 µM
Procedure: Growth inhibition of the HL-60(TB) human tumor cell line is measured as a screen for anti-cancer activity. Cells are grown in 96 well plates and exposed to the test compound for 48 hours. Compounds are tested at a single concentration, which is 10^-5 M for most compounds. The reported endpoint is percent growth (GI% or GIPRCNT), where numbers from 0 - 100% represent growth inhibition, and numbers from -100% - 0 represent cell death. For example, a value of 40 represents 60% growth inhibition. A value of 0 means no net growth occurred over the course of the experiment. A value of -40 indicates 40% of cells at the beginning of the experiment died by the end of the experiment. A value of -100 means all cells are dead at the end of the experiment.
NCI-60 Human Tumor Cell Lines Screen was performed using the standard one-dose NCI protocol, which is described in more detail at https://dtp.cancer.gov/discovery_development/nci-60/default.htm.
Compounds with GIPRCNT values below 10 were considered active. Activity score was based on GIPRCNT using the following formula: […]
Score is 0 for GIPRCNT values of 100 or above, 50 for GIPRCNT values of 0, and 100 for GIPRCNT values of -100.

Structure (SMILES)	growth
CN(Cc1cnc2nc(N)nc(N)c2n1)c1ccc(C(=O)N[C@@H](CCC(=O)O)C(=O)O)cc1	27%

same assay, conditions: 10 µM

Structure (SMILES)	growth
CN(Cc1cnc2nc(N)nc(N)c2n1)c1ccc(C(=O)N[C@@H](CCC(=O)O)C(=O)O)cc1	24.1%

same assay, conditions: 10 µM unless noted

Structure (SMILES)	growth
CC(C)C1C2=C(NCCN1C(=O)Cc1ccccc1)C(C)(C)N(Cc1ccccc1)C2=O (stereo not given)	100%
COc1cccc2c1C=C1CCCCC3=Cc4c(OC)cccc4OC13O2	19.1%
COc1cc(/C=C/C(=O)c2c(C)n([O-])c3ccccc3[n+]2=O)cc(OC)c1OC	-10.8% (active)
COc1ccc(\C=N/N=C(N)/C(N)=N\N=C/c2ccc(OC)cc2)cc1	91.5%
COc1cc(Nc2nc3ccccc3nc2NS(=O)(=O)c2ccc(NC(=O)c3ccc(C)c(OC)c3)cc2)cc(OC)c1	74.8% and 26.7%
CCCCOC1NC(=O)NC(=O)C1(F)C(=O)OCC (stereo not given)	63.5%
COc1cccc(NC(=O)[C@H](C(C)C)n2c(=O)[nH]c3ccccc3c2=O)c1	86.2%
COc1ccc(C2CC(c3cccc(OC)c3)=NN2C(=O)c2cc(OC)c(OC)c(OC)c2)cc1 (stereo not given)	-44.1% (active)
O=C1/C(=C/c2ccc(Cl)cc2)COc2ccc(O)cc21	-11.3% (active)
O=C1OC(c2nc3ccccc3s2)=C/C1=C\c1ccc(O)cc1	98.2%
Cn1cc(-c2noc(-c3cn(C)c4ncc(F)cc34)n2)c2ccccc21	85.5%
CC(C)n1cnc2c(=S)nc[nH]c21	141%
O=C1C(Cl)=C(Nc2ccccn2)C(=O)c2ccccc21	72.9%
COc1cccc(C2=NN3C(C2)c2cc(Br)cc(OC)c2OC32CCN(Cc3ccccc3)CC2)c1 (stereo not given)	103%
COc1cc(-c2cc(/C=C3\CCCCC3=O)[nH]n2)cc(OC)c1OC	97.9%
CCCCNCCC(O)c1cc2ccc(C(F)(F)F)cc2c2cc(C(F)(F)F)ccc12 (stereo not given)	-62.1% (active)
CC1CCC(=O)N1c1ccc(N)cc1 (stereo not given)	104%
CCCCCCCCCCCCCCCCC(Br)C(=O)O (stereo not given)	111%
CC(C)CCNC(=O)Cn1cccc(NC(=O)OCc2ccccc2)c1=O	103%

Structure (SMILES)	growth
O=C(C(=O)N1CCOCC1)c1ccc(O[C@H]2O[C@H](CO)[C@@H](O)[C@H](O)[C@@H]2O)cc1	113%
CCCCCCCCCCCCCCCCNC(=O)Nc1ccc2ccccc2c1	95%
COc1ccc(-c2nc3sc(C)nn3c2-c2nc3cc(C)c(C)cc3[nH]2)cc1	112%
Oc1ccc(CCn2c(O)c(/C=C3\CN=c4ccccc4=N3)sc2=S)cc1	19.5%
O=C1NC(=S)NC(=O)C1=Cc1cccc(C=C2C(=O)NC(=S)NC2=O)c1	101%
CN1CCN(CC#CCNC(=O)[C@]23CCC(C)(C)C[C@H]2C2=CC[C@@H]4[C@@]5(C)Cc6c([nH]c7ccccc67)C(C)(C)[C@@H]5CC[C@@]4(C)[C@]2(C)CC3)CC1	49.4%
Cn1cnc2c(N3CCN(C(=O)OCc4ccc5c(Cl)cc(Cl)c(O)c5n4)CC3)nc(Cl)nc21	66%
COc1ccc(-c2nc3ncccn3c2-c2nnc(-c3ccc(F)cc3)o2)cc1	91.1%
O=C(O)c1ccc(-n2cc(CNc3ccc(Cl)cc3)c(-c3ccccc3)n2)cc1	95%
CNS(=O)(=O)Oc1ccc(-c2ccc3occc3c2)cc1	100%
Cc1cc(C)c(N2C(=O)CC(Sc3ccccc3N)C2=O)c(C)c1 (stereo not given)	68.8%
N=C(N=C(N)N)N1CCOCC1	100% and 99.1%
COc1ccc(NS(=O)(=O)N2CCCCC2)cc1	115%
CC(C)Cc1ccc(C(C)C(=O)NCc2c[nH]c3ccc(Cl)cc23)cc1 (stereo not given)	87.6%
COc1c(B(O)O)cccc1-c1nc2ccc3n[nH]c(F)c3c2c2c1CCCC2	20%
Cc1ccc2nc(SCC(=O)Nc3ccc(-c4nc5ccccc5s4)c(Cl)c3)[nH]c2c1	111%
C=C(C)[C@@H]1CC[C@]2(CO)CC[C@]3(C)[C@H](CC[C@@H]4[C@@]5(C)C=C(C#N)C(=O)C(C)(C)[C@@H]5CC[C@]43C)[C@@H]12	-26.1% (active)
COc1ccc2nc(C)cc(Nc3ccc(Cl)cc3)c2c1	95.6%
CC(=O)Nc1ccc2c(c1)c(NC(C)=O)nn2C(=O)Nc1ccc(Cc2ccccc2)cc1	93.1%
